# Paper PMC7862700, “An all-to-all approach to the identification of sequence-specific readers for epigenetic DNA modifications on cytosine”
# Legend:
# Assay in all cases: DAPPL (digital affinity profiling via proximity ligation, sequencing); 10 mM Tris-HCl pH 7.5, 50 mM NaCl, 1 mM DTT, 4% glycerol, room temperature, 30 min; GST-TFs on glutathione beads, 16-mer random dsDNA library, 0.1% formaldehyde crosslink after washing; high values mean tight binding
# Details in all cases: protein: recombinant; tags: N-terminal GST; dsDNA, one strand shown
# [1] = molecular target: T1, ELK3 (Homo sapiens, UniProt P41970 1-407)
# T1 sequence: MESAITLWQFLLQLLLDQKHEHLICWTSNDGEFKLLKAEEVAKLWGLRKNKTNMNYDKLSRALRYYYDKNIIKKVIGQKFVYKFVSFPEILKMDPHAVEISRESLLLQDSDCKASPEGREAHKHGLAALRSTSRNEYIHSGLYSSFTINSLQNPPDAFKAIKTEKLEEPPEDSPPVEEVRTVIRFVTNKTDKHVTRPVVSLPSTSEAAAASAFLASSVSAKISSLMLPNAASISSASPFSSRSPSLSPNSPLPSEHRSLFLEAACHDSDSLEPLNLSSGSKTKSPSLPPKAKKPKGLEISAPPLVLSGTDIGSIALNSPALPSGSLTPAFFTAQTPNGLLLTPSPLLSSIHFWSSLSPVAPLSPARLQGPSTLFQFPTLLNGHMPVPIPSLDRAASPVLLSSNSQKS
# How it was run: (§1)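 Human transcription factors fused to GST were expressed in yeast, captured on glutathione beads, given DNA barcodes and pooled with a GST-only negative control. Pools were incubated with 200 nmole of a 16-mer random double-stranded DNA library in Tris/NaCl/DTT/glycerol buffer at room temperature for 30 min. They were then washed, crosslinked with 0.1% formaldehyde, proximity-ligated (BsaI/T4 ligase, 1 h, 37 °C), PCR-amplified and sequenced on an Illumina NextSeq500. Binding signal is each 6-mer's read frequency for a factor divided by its frequency for the GST control.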
# [2] = molecular target: T2, FEV (Homo sapiens, UniProt Q99581 1-238)
# T2 sequence: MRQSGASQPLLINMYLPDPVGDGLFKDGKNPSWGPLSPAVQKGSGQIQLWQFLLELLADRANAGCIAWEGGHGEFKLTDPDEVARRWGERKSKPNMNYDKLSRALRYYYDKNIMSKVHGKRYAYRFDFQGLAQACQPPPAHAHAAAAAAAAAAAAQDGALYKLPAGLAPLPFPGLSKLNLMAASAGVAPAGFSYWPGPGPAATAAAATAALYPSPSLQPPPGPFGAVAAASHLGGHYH
# How it was run: as §1
# [3] = molecular target: T3, ELK4 (Homo sapiens, UniProt P28324-2 1-405)
# T3 sequence: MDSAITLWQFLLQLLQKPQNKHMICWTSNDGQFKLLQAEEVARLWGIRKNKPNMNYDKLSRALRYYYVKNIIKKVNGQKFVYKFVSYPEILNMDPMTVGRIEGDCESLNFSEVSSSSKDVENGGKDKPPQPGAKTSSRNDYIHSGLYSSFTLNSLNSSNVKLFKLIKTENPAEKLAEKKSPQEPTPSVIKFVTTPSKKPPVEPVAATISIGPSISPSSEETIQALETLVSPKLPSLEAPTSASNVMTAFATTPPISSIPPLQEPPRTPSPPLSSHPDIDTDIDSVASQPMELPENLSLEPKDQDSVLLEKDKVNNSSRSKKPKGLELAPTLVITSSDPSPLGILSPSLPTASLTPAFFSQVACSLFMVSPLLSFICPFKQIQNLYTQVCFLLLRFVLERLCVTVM
# How it was run: as §1
# [4] = molecular target: T4, SPDEF (Homo sapiens, UniProt O95238 1-335)
# T4 sequence: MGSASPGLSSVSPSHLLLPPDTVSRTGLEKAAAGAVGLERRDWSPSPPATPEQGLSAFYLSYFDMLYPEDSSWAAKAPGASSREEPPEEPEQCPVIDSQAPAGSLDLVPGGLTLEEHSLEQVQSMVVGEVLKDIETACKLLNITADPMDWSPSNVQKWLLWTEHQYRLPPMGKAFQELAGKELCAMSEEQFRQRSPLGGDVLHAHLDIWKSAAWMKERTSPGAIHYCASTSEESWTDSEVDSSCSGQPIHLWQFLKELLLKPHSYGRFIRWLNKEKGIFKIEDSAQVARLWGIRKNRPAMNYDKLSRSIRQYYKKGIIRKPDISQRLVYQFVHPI
# How it was run: as §1
# [5] = molecular target: T5, ETV2 (Homo sapiens, UniProt O00321 1-342)
# T5 sequence: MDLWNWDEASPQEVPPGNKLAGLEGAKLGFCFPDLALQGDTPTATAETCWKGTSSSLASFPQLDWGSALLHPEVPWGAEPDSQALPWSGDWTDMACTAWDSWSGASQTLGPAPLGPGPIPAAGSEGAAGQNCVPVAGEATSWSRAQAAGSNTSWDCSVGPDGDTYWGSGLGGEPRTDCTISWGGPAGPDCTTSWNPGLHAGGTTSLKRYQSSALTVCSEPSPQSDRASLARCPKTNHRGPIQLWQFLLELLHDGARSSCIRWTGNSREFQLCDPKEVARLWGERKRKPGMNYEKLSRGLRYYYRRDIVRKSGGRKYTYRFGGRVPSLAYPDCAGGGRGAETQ
# How it was run: as §1
# [6] = molecular target: T6, ELF3 (Homo sapiens, UniProt P78545 1-371)
# T6 sequence: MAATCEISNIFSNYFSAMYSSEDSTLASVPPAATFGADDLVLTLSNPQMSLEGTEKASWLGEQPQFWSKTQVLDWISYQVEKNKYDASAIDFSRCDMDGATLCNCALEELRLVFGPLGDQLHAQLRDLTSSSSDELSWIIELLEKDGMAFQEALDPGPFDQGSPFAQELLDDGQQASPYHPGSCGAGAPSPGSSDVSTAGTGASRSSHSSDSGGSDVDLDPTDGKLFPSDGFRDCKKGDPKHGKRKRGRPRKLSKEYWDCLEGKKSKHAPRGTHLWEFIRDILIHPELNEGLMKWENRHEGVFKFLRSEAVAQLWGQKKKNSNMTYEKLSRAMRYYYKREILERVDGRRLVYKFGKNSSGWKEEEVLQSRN
# How it was run: as §1
# [7] = molecular target: CRX (Homo sapiens, UniProt O43186 1-299)
# How it was run: as §1
# [8] = molecular target: ETV1 (Homo sapiens, UniProt P50549 1-477)
# How it was run: as §1
# [9] = molecular target: T7, ERF (Homo sapiens, UniProt P50548 1-548)
# T7 sequence: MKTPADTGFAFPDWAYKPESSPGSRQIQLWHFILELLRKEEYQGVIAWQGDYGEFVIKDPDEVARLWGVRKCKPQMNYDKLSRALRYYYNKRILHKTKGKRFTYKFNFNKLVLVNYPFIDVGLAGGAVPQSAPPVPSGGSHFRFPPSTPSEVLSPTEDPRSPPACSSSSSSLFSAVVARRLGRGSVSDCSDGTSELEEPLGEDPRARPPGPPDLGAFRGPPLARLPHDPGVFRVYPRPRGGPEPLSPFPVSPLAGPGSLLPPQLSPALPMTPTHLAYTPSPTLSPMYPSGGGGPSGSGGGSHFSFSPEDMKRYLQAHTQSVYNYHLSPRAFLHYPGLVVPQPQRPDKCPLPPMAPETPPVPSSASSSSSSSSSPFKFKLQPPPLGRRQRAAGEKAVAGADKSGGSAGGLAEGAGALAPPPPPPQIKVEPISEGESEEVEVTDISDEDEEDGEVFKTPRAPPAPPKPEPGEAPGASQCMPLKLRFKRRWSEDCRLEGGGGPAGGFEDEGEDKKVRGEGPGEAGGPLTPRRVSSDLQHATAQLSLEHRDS
# How it was run: as §1
# [10] = molecular target: T8, ETS2 (Homo sapiens, UniProt P15036 1-469)
# T8 sequence: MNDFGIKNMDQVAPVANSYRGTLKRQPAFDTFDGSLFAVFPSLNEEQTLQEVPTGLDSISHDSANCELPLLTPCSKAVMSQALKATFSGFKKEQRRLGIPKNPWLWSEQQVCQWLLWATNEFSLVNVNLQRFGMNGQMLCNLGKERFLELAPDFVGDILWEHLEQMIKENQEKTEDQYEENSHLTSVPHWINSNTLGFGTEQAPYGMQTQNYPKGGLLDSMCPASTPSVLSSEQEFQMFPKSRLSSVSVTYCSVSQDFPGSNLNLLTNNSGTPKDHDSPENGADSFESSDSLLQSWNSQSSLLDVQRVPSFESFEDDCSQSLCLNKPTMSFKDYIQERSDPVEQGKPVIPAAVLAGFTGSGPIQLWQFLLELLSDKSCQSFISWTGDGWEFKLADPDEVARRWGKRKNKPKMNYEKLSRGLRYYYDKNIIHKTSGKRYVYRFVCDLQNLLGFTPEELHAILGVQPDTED
# How it was run: as §1
# [11] = molecular target: T9, EHF (Homo sapiens, UniProt Q9NZC4 1-300)
# T9 sequence: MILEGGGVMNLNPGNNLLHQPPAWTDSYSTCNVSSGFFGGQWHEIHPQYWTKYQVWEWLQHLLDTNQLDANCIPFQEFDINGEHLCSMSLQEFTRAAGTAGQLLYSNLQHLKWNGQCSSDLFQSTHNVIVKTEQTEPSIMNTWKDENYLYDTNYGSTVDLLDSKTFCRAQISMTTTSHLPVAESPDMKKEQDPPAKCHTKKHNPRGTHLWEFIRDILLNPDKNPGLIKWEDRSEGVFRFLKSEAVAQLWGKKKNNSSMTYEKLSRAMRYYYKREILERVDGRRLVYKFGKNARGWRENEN
# How it was run: as §1
# [12] = molecular target: T10, ETV3 (Homo sapiens, UniProt P41162-2 1-143)
# T10 sequence: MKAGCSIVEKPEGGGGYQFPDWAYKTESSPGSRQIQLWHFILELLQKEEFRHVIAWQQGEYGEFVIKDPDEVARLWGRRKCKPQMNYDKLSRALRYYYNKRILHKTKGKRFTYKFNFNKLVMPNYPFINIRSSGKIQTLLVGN
# How it was run: as §1
# [13] = molecular target: ETV6 (Homo sapiens, UniProt P41212 1-452)
# How it was run: as §1
# CRX, sequence (O43186 whole entry): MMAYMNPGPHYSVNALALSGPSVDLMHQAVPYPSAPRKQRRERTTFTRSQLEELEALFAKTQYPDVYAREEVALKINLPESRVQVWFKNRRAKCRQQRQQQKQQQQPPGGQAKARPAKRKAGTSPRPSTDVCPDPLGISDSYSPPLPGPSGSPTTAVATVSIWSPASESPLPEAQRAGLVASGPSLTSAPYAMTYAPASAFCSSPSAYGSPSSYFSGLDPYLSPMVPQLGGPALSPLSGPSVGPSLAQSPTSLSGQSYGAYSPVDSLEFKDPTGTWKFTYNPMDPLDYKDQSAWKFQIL
# ETV1, sequence (P50549 whole entry): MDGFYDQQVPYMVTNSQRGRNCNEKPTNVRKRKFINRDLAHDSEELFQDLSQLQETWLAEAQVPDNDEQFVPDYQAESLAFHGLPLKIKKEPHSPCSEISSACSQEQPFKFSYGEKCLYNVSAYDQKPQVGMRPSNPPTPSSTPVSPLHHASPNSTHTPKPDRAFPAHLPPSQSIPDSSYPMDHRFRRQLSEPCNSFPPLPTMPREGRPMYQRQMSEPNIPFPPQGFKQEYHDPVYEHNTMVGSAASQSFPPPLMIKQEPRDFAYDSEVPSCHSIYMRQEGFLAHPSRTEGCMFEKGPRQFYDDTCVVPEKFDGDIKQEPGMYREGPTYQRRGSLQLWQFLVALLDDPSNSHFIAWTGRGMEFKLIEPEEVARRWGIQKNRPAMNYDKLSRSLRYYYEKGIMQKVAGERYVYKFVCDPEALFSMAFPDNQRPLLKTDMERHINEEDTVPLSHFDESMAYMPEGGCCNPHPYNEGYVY
# ETV6, sequence (P41212 whole entry): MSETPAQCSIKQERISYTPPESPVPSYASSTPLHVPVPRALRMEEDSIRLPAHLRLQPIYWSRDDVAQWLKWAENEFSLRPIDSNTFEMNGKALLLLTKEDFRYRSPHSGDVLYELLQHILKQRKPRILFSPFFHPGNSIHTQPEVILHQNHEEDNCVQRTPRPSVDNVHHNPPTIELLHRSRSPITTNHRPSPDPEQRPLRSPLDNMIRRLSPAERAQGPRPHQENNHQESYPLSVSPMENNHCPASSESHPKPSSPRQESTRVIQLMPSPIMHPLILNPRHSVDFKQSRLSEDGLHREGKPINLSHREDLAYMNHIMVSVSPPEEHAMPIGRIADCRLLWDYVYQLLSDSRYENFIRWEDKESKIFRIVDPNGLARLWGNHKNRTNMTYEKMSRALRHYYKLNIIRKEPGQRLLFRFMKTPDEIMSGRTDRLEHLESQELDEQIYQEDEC
sequence,measurement,setting,value
CGGTCC,binding signal,[1],"1.03 fold enrichment (6-mer frequency, TF over GST control)"
same,binding signal,[2],"1.06 fold enrichment (6-mer frequency, TF over GST control)"
same,binding signal,[3],"1.08 fold enrichment (6-mer frequency, TF over GST control)"
same,binding signal,[4],"1.04 fold enrichment (6-mer frequency, TF over GST control)"
GCGTCA,binding signal,[3],"1.01 fold enrichment (6-mer frequency, TF over GST control)"
same,binding signal,[5],"1.06 fold enrichment (6-mer frequency, TF over GST control)"
AGCCCA,binding signal,[2],"1.01 fold enrichment (6-mer frequency, TF over GST control)"
same,binding signal,[5],"1.04 fold enrichment (6-mer frequency, TF over GST control)"
same,binding signal,[6],"1.04 fold enrichment (6-mer frequency, TF over GST control)"
same,binding signal,[7],"1.05 fold enrichment (6-mer frequency, TF over GST control)"
CCTAGT,binding signal,[6],"1.04 fold enrichment (6-mer frequency, TF over GST control)"
same,binding signal,[8],"1.02 fold enrichment (6-mer frequency, TF over GST control)"
same,binding signal,[9],"1 fold enrichment (6-mer frequency, TF over GST control)"
same,binding signal,[10],"1.06 fold enrichment (6-mer frequency, TF over GST control)"
GCGGCT,binding signal,[11],"1.02 fold enrichment (6-mer frequency, TF over GST control)"
same,binding signal,[5],"1.08 fold enrichment (6-mer frequency, TF over GST control)"
same,binding signal,[7],"1.05 fold enrichment (6-mer frequency, TF over GST control)"
same,binding signal,[9],"1.08 fold enrichment (6-mer frequency, TF over GST control)"
same,binding signal,[12],"1 fold enrichment (6-mer frequency, TF over GST control)"
same,binding signal,[13],"1 fold enrichment (6-mer frequency, TF over GST control)"
